Data reported in PubChem BioAssay AID1645879 (National Center for Advancing Translational Sciences (NCATS), 2021).
Results filed as inconclusive are left out. A call without a number means that no potency is given here. The source made the active and inactive calls. The call rests on the fitted dose curve; in most records, active means well fitted inhibition curve with a large enough effect; inconclusive means small, poorly fitted or top-dose-only effect; inactive means no such curve, though single readings can be large or run the other way.

Test: Counterscreen qHTS assay for inhibitors of N-terminal methyltransferase 1 (NTMT1): SPKRIA Counterscreen Assay
Conditions: biochemical qHTS; series mostly up to 99.2 µM
Description: Assay Submitter (PI): Rong Huang Ph.D,
Purdue University, West Lafayette, IN 47907
The N-terminal methytransferase 1 is the first methyltransferase that methylates protein alpha-N-amines and plays an important role in regulating cell mitosis, chromatin interactions and DNA repair. It is observed to be over-expressed in various cancer patient tissues like malignant melanoma and colorectal cancer tissues. Knockdown of NTMT1 in cancer cells causes cell mitotic defects and enhances sensitivity to DNA damaging chemotherapeutics. […] These critical cellular processes in which NTMT1 is implicated, coupled with emerging links to cellular dysfunction, strengthen the inference that NTMT1 is a compelling novel anticancer target. Progress have been made in understanding the molecular properties of NTMT1 and the biological consequences of protein alpha-N-terminal methylation, but there are no specific small molecule probes available for NTMT1 to fully characterize its MTase activity. To address this unmet need, a panel of assay is created and established to enable quantitative high-throughput screening (qHTS) for novel, potent, and selective small molecule NTMT1 inhibitors. Two orthogonal qHTS that use different reagents (ThioGlo vs. MTaseGlo) are developed for primary robotic screening against the NCATS chemical library of more than 400,000 small molecules. Identified inhibitors are reacquired, validated, and further characterized.
MTaseGlo Assay is a luminescence screen that measure the activity of methyltransferases based on the reaction product S-adenosyl homocysteine (SAH). The substrate SAM is converted to SAH upon enzyme activation. MTase-Glo reagent and detection solution convert SAH to ATP and measure the light from the luciferase reaction. Nicotinamide N-methyltransferase (NNMT) is a cystolic enzyme that catalyzes the transfer of a methyl group from the co-factor SAM onto the substrate, nicotinamide (NA) to form 1-methyl-nicotinamide (MNA) and SAH. NNMT MTaseGlo assay is used as a counterscreen to evaluate selectivity of identified inhibitors.
SPKRIA and Ac-RCC-10 control is provided by the Huang laboratory.
PROTOCOL TABLE; SEQUENCE No. (e.g., 1, 2, 3, etc.); […] (e.g., Cells, Incubation, Reagent, etc.); VALUE; DESCRIPTION
1; Reagent; 3 uL; dispense assay buffer.
2; Compound; 23 nL; pin compounds and control into the assay plate.
3; Time; 15 min; room temperature incubation.
4; Reagent; 1 uL; dispensed [4x] substrate or buffer.
5; Time; 30 min; incubate at room temperature.
6; Reagent; 1 uL; dispense MTase-Glo Reagent (R).
7; Time; 30 min; incubate at room temperature.
8; Reagent; 5 uL; dispense [1x] MTase-Glo Detection Solution to allow for ADP to be converted to ATP.
9; Centrifugation; 1,000 RPMs; assay plates were centrifuged.
10; Incubation; 30 min; room temperature.
11; Detection; Luminescence; ViewLux plate reader (clear filter, 10 second exposure).
NOTES (numbers refer to Sequence numbers above; values are from representative experiments)
1; Dispense the assay buffer into Greiner 1536-well black / solid bottom assay plate (Greiner Bio One, Monroe, NC).
2; Pin control inhibitor Ac-RCC1-10 at a final concentration range of 234 nM to 143 uM using a Wako Pin Tool (Wako Automation USA) equipped with a 1536-slotted pin array (Wako Automation, Richmond, VA). Pin compound library into the assay plates (columns 5 - 48) at a final concentration range of 97 nM to 250 uM.
3; Incubate the assay plates at room temperature.
4; Dispense 1 uL of substrate SPKRIA solution (final concentration 1 uM) or 1 uL buffer was added to the wells bringing the final assay volume to 4uL. The assay plate was covered with metal lids.
5; Incubate the assay plate at room temperature.
6; Dispense 1 uL of 5x MTase-Glo Reagent in the assay plate.
7; Incubate at room temperature to allow for SAH to be converted to ADP
8; Dispense 5 uL of 5x MTase-Glo Detection Solution in the assay plate to allow for ADP to be converted to ATP.
9; Assay plates were centrifuged for 15 seconds.
[…]

| Structure (SMILES) | Potency |
| --- | --- |
| Cc1cc(C)nc(NC(=S)N2CCN(c3ccccn3)CC2)c1 | inactive |
| Cc1cc2c(s1)c1cnn(Cc3ccc(C)c(F)c3)c(=O)c1n2C | inactive |
| Nc1ccc2nc(-c3ccc(O)cc3)sc2c1 | 44.7 µM (active) |
| CC(=O)Nc1sc2c(c1-c1ccc3scnc3c1)CCNC2 | inactive |
| Cc1ccc2nc(-c3ccc(O)cc3)c(Nc3ccc(Cl)cc3)n2c1 | inactive |
| COc1ccccc1C(=O)Nc1onc2c1CCCC2 | inactive |
| CC[C@H](c1ccc(O)cc1)[C@@H](CC)c1ccc(O)cc1 | inactive |
| O=C(Nc1ccc2c(c1)CCC2)Nc1nnc(-c2ccncc2)s1 | inactive |
| NC(=O)C1CCN(c2nc(-c3cccc4ccccc34)cs2)CC1 | inactive |
| COc1cc2ncnc(Nc3cccc(Cl)c3)c2cc1OC | 22.4 µM (active) |
| Cc1nc(C)c(-c2ccc3ncnc(NCc4ncc[nH]4)c3c2)s1 | 44.7 µM (active) |
| Nc1nc2c(s1)C(c1ccccc1Cl)CC(=O)N2 (stereo not given) | inactive |
| CN(C)C(=O)c1ccc(-c2cc[nH]c(=O)c2N)cc1 | inactive |
| Cc1ccc(Nc2ncnc3c2cnn3-c2ccccc2)c(C)c1 | 7.94 µM (active) |
| NC(=O)C1CCN(c2nc(-c3ccc(F)cc3)cs2)CC1 | 44.7 µM (active) |
| O=C(O)c1ccc(-c2noc(-c3cccc(Cl)c3)n2)cc1 | inactive |
| NC(=O)C1CCN(c2nc(-c3ccccc3Cl)cs2)CC1 | inactive |
| O=c1cc(-c2ccccc2)oc2ccc(O)cc12 | 31.6 µM (active) |
| C[C@]12CC[C@@H]3c4ccc(O)cc4CC[C@H]3[C@@H]1C[C@@H](O)[C@@H]2O | inactive |
| Cc1cc2c(s1)c1cnn(Cc3cccc(F)c3)c(=O)c1n2C | inactive |

| Structure (SMILES) | Potency |
| --- | --- |
| C1CCC(C(CC2CCCCN2)C2CCCCC2)CC1 (stereo not given) | inactive |
| CC(C)c1ccc(Nc2ncnc3c2nc2n3CCCC2)cc1 | 50.1 µM (active) |
| COCCCNc1ncnc2onc(-c3ccc(F)cc3)c12 | 50.1 µM (active) |
| Oc1ccc(-c2nc(-c3ccc(F)cc3)c(-c3ccncc3)[nH]2)cc1 | 44.7 µM (active) |
| Cc1c(Cl)cccc1Nc1nn2c(=O)c3ccccc3nc2s1 | inactive |
| CCc1cc(C(N)=S)ccn1 | inactive |
| CNc1sc(-c2cccc3ccccc23)nc1C#N | inactive |
| O=C(Nc1onc2c1CCCC2)c1ccccc1 | inactive |
| O=c1c(-c2ccc(O)cc2)coc2cc(O)ccc12 | inactive |
| NC(=O)C1CCN(c2nc(-c3ccc4c(c3)CCO4)cs2)CC1 | inactive |
| Oc1cccc(Nc2nc(-c3ccccc3)nc3ccccc23)c1 | 20 µM (active) |
| CC(C)CCNc1ncnc2c1cnn2-c1cccc(Cl)c1 | 22.4 µM (active) |
| Cc1cccc(-n2cnc3cc(C(=O)NC4CCCC4)ccc32)c1 | 44.7 µM (active) |
| C[C@]12CCC3=C4CCC(=O)C=C4CC[C@H]3[C@@H]1CC[C@@]2(O)CC#N | inactive |
| NC(=O)c1ncn([C@@H]2O[C@H](CO)[C@@H](O)[C@H]2O)c1N | inactive |
| COc1ccc(C(=O)Nc2onc3c2CCCC3)cc1 | inactive |
| CC(C)=CCC/C(C)=C/CC/C(C)=C/CSc1ccccc1C(=O)O | inactive |
| CN1CCCN=C1/C=C/c1cccs1 | inactive |
| CN(C)CCC=C1c2ccccc2C=Cc2ccccc21 | inactive |
| CCC1(C)CC(=O)NC1=O (stereo not given) | inactive |
